Data as given in PubChem BioAssay (NCATS).
Records with an inconclusive call do not appear. The source made the active and inactive calls. Unless noted, the call rests on the fitted dose curve; in most records, active means well fitted curve in the direction sought with a large enough effect; inconclusive means small, poorly fitted or top-dose-only effect, or another doubt; inactive means no such curve, though single readings can be large; an effect the other way counts as inactive or inconclusive.

How the values were obtained:
[1] = Cell Viability - BJ (AID 421; calls by dose curve;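 further: potency means the concentration at half of the fitted maximal effect; cells exposed to compound for 40 hours at 37 °C before readout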); settings: BJ fibroblast viability, qHTS
Summary of the method: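 Quantitative HTS: ATP depletion in BJ cells after 40 hr compound exposure in complete culture medium, detected with CellTiter-Glo; AC50 from standard Hill fits.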

[2] = Cell Viability - Hek293 (AID 427;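 active means compounds whose dose-response curve shows a full or clear partial loss of cell viability, called from curve shape rather than a numeric limit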;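 further: potency means the concentration at half of the fitted maximal effect; cells exposed to compound for 40 hours at 37 °C before reading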); settings: qHTS
Summary of the method: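 AC50 values derive from Hill-modelled concentration-response of ATP-based luminescence, normalized between DMSO-only and 100 uM tamoxifen controls. Cells were exposed in complete culture medium for 40 hr at 37 °C before detection.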

[3] = Cell Viability - HepG2 (AID 433; calls by dose curve;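 further: potency means the concentration at half of the fitted maximal effect; potency for ATP loss meaning cytotoxicity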); settings: qHTS
Summary of the method: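 Cytotoxicity is scored as loss of intracellular ATP in HepG2 cells exposed to compounds for 40 h. Concentration-response curves, normalized to DMSO and 100 uM tamoxifen, give AC50 values.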

[4] = Cell Viability - MRC5 (AID 434; calls by dose curve;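 further: potency means the concentration at half of the fitted maximal effect; cells exposed to compound for 40 hours at 37 °C; potency reflects cytotoxicity seen as loss of intracellular ATP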); settings: MRC5 lung fibroblast viability, qHTS
Summary of the method: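 AC50 values come from Hill-equation fits of intracellular ATP loss, measured by CellTiter-Glo luminescence. Normal lung fibroblasts (MRC5) had 40 hr compound treatment at 37 C, normalized between DMSO and 100 uM tamoxifen.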

[5] = Cell Viability - SK-N-SH (AID 435; calls by dose curve; further: potency means the concentration at half of the fitted maximal effect); settings: SK-N-SH neuroblastoma cell viability qHTS
Summary of the method: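 Cells seeded at 1500 per well and incubated 5 hr at 37 °C. Compound added, then 40 hr at 37 °C. CellTiter-Glo added, 20 min at room temperature, luminescence read.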

[6] = biological target: Mitogen-activated protein kinase 10 (Mus musculus) (UniProt Q61831); assay: JNK3 AlphaScreen Assay (AID 530; active means well fitted curve in either direction with a large enough effect, not every such curve was filed as active;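 further: kinase came from lysate of stimulated human HepG2 cells; signal reports phosphorylation of biotinylated GST-cJun 1-79 at Ser73 with 10 µM ATP; on the % scale 0 is the no-effect control and ±100 the full control effect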); settings: JNK3 lysate, c-Jun phosphorylation; series mostly up to 57.1 µM
Summary of the method: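 Kinase buffer: 20 mM Tris-HCl pH 7.6, 10 mM MgCl2, 1 mM DTT, 0.1 mM Na3VO4, 0.01% Tween-20; ATP 10 uM. Substrate biotin-GST-cJun(1-79), enzyme from activated HepG2 lysates. Detection by Ser73 phospho-antibody AlphaScreen.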

[7] = Cell Viability - N2a (AID 540); settings: N2a mouse neuroblastoma cell viability; activity change, negative = cytotoxicity: at 92.2 µM (top of the series);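 further: plate controls were DMSO alone for no effect and tamoxifen control for full effect; nearly all actives have a fitted effect of over 45% in size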
Summary of the method: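 N2a mouse neuroblastoma, 1500 cells/well, 5 hr settle; compound 40 hr, 37 °C; CellTiter-Glo 20 min RT; luminescence; Hill-fit AC50.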

[8] = Cell Viability - HUV-EC-C (AID 542); settings: HUV-EC-C endothelial cell viability, qHTS; series mostly up to 92.2 µM; further: on the % scale 0 is the no-effect control and ±100 the full control effect; nearly all actives have a fitted effect of over 35% in size
Summary of the method: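 Luminescent ATP read-out (CellTiter-Glo, 20 min room temperature) after 40 hr compound treatment of HUV-EC-C cells at 37 °C. Concentration-response data fitted with the standard Hill equation to give AC50; tamoxifen and doxorubicin served as positive controls.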

[9] = Cell Viability - H-4-II-E (AID 543); settings: H-4-II-E rat hepatoma viability; series mostly up to 92.2 µM; further: on the % scale 0 is the no-effect control and ±100 the full control effect; nearly all actives have a fitted effect of over 35% in size
Summary of the method: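 qHTS, rat hepatoma H-4-II-E, 1500 cells/well; 40 hr compound exposure, 37 °C; CellTiter-Glo ATP luminescence after 20 min RT; AC50 by standard Hill fit.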

[10] = Cell Viability - Renal Proximal Tubule (AID 545); settings: renal proximal tubule cells viability, primary cells of rat origin; series mostly up to 91.7 µM; further: nearly all actives have a fitted effect of over 40% in size
Summary of the method: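 Cytotoxicity is scored as a concentration-dependent drop in cellular ATP in primary rat renal proximal tubule cells exposed for 40 hr. AC50 derives from Hill modelling.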

[11] = Cell Viability - Mesenchymal (AID 546); settings: mesenchymal cells viability, qHTS; series mostly up to 91.7 µM;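 further: cells exposed to compound for 40 hours before reading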
Summary of the method: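 CellTiter-Glo luminescence (intracellular ATP, 20 min room temperature) after 40 hr compound exposure at 37 °C of 1000 glomerulus-derived human kidney mesenchymal cells/well; AC50 values obtained by fitting qHTS concentration-response data to the Hill equation.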

[12] = Cellular Toxicity (caspase-3) HepG2 (AID 654); settings: HepG2 caspase-3 activation, luminescence; series mostly up to 92.2 µM;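 further: cells exposed to compound for 16 hours before reading; 0% = DMSO alone and 100% = caspase signal from 100 µM tamoxifen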
Summary of the method: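 Luminescent Caspase-Glo 3/7 readout after 16 hr compound exposure of human hepatocellular carcinoma HepG2 cells at 37 °C; qHTS concentration-response, normalized DMSO = 0%, 100 uM tamoxifen = 100%; AC50 by standard Hill equation.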

[13] = Cellular Toxicity (caspase-3) Jurkat (AID 655); settings: Jurkat caspase-3 activation, luminescence; caspase-3 activation: at 92.2 µM (top of the series), DMSO = 0%, tamoxifen = 100%;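 further: cells exposed to compound for 16 h at 37 °C before reading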
Summary of the method: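 Caspase 3/7 activation is scored as increased luminescence in Jurkat cells cultured with compound for 16 hours in complete medium. AC50 values come from Hill fits of qHTS concentration-response data normalized to DMSO and 100 uM tamoxifen controls.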

[14] = Cellular Toxicity (caspase-3) HUV-EC-C (AID 656); settings: HUV-EC-C cells, caspase-3 activation (apoptosis), vehicle = 0, 100 µM tamoxifen = 100%; series mostly up to 92.2 µM
Summary of the method: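 Read-out: luminescence proportional to caspase 3/7 activity, measured 20 min after adding Caspase-Glo 3/7 reagent. Cells (HUV-EC-C) had received compound for 16 hr at 37°C. Increases relative to DMSO and 100 uM tamoxifen gave concentration-response AC50 values.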

[15] = Cellular Toxicity (caspase-3) SHSY5Y (AID 657); settings: SH-SY5Y caspase-3 activation, DMSO zero, 10 µM staurosporine = 100%; series mostly up to 91.7 µM;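 further: cells exposed to compound for 16 hours at 37 °C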
Summary of the method: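 Cells plated and incubated 5 h at 37 °C, dosed over a concentration range, incubated 16 h, then given Caspase-Glo 3/7 reagent for 1 h at room temperature before luminescence reading. Staurosporine (10 uM) defined full stimulation.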

[16] = Cellular Toxicity (caspase-3) MRC-5 (AID 659); settings: MRC-5 cells, luminescence, normalized: DMSO 0%, 10 µM staurosporine 100%; series mostly up to 91.7 µM
Summary of the method: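 Luminescent Caspase-Glo 3/7 read-out (1 h, room temperature) after a 16 h, 37 °C compound exposure of MRC-5 lung fibroblasts at 1500 cells/well. Concentration-response AC50 from Hill equation; 0% DMSO, 100% 10 uM staurosporine.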

[17] = Cell Viability - NIH 3T3 (AID 541); settings: NIH 3T3 cell viability, qHTS; activity change, negative = cytotoxicity: at 92.2 µM (top of the series);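 further: plate controls were DMSO alone for no effect and tamoxifen positive control for full effect; nearly all actives have a fitted effect of over 25% in size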
Summary of the method: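 qHTS format; 40 hr compound exposure, 37 °C; CellTiter-Glo luminescence (cellular ATP) read-out after 20 min at RT. Decrease in ATP = cytotoxicity; AC50 from standard Hill fit.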

[18] = Cell Viability - SH-SY5Y (AID 544); settings: SH-SY5Y neuroblastoma cell viability; viability change, negative = cytotoxic: at 92.2 µM (top of the series); further: nearly all actives have a fitted effect of over 55% in size
Summary of the method: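 SH-SY5Y, 1500 cells/well, 5 hr pre-incubation 37 °C; cpd 40 hr 37 °C; CellTiter-Glo 20 min RT; luminescence (ATP) read. qHTS concentration-response, Hill fit → AC50. Tamoxifen, doxorubicin as positive controls.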

[19] = Cellular Toxicity (caspase-3) BJ (AID 658); settings: BJ fibroblasts, luminescence, normalized: DMSO 0%, staurosporine 100%; series mostly up to 91.7 µM
Summary of the method: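 Caspase-Glo 3/7 luminescence, read 1 hr after reagent at room temperature, in normal BJ fibroblasts exposed 16 hours at 37 °C. AC50 values from Hill-equation concentration-response, scaled between DMSO basal and 10 uM staurosporine as 100%.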

CN(C)CCCCl
inactive: Potency [1] > 92 µM | Potency [2] > 92 µM | Potency [3] > 92 µM | Potency [4] > 92 µM | Potency [5] > 92 µM | outcome [6] | activity change, negative = cytotoxicity [7] -0.582% | Potency [8] | Potency [9] | Potency [10] | Potency [11] | Potency [12] | caspase-3 activation [13] 1.76% | outcome [14] | outcome [15] | outcome [16]

Nc1cccc([N+](=O)[O-])c1
inactive: Potency [1] > 92 µM | Potency [2] > 92 µM | Potency [3] > 92 µM | Potency [5] > 92 µM | outcome [6] | activity change, negative = cytotoxicity [7] -10.1% | Potency [17] | Potency [8] | Potency [9] | Potency [18] | Potency [11] | Potency [12] | outcome [14] | outcome [15] | outcome [19] | outcome [16]

O=C(O)c1ccc(Cl)c(Cl)c1
inactive: Potency [1] > 92 µM | Potency [2] > 92 µM | Potency [3] > 92 µM | Potency [5] > 92 µM | outcome [6] | activity change, negative = cytotoxicity [7] 1.1% | Potency [17] | Potency [8] | Potency [9] | Potency [18] | Potency [10] | Potency [11] | Potency [12] | outcome [14] | outcome [15] | outcome [16]

CC/C(C)=N/O
inactive: Potency [1] > 92 µM | Potency [2] > 92 µM | Potency [3] > 92 µM | Potency [4] > 92 µM | Potency [5] > 92 µM | outcome [6] | activity change, negative = cytotoxicity [7] 3.53% | Potency [9] | Potency [18] | Potency [10] | Potency [11] | Potency [12] | caspase-3 activation [13] -0.144% | outcome [14] | outcome [15] | outcome [19] | outcome [16]

Nc1cccc2c(=O)[nH][nH]c(=O)c12
inactive: Potency [1] > 92 µM | Potency [2] > 92 µM | Potency [3] > 92 µM | Potency [4] > 92 µM | Potency [5] > 92 µM | activity change, negative = cytotoxicity [7] 9.7% | Potency [17] | Potency [18] | Potency [10] | Potency [11] | Potency [12] | caspase-3 activation [13] 0.167% | outcome [14] | outcome [15] | outcome [19] | outcome [16]

CCC(C)(C)C
inactive: Potency [1] > 92 µM | Potency [2] > 92 µM | Potency [3] > 92 µM | Potency [4] > 92 µM | activity change, negative = cytotoxicity [7] -21.6% | Potency [17] | Potency [8] | Potency [18] | Potency [10] | Potency [11] | Potency [12] | caspase-3 activation [13] -0.787% | outcome [14] | outcome [15] | outcome [19] | outcome [16]

O=C(O)c1ccccc1[N+](=O)[O-]
inactive: Potency [1] > 92 µM | Potency [2] > 92 µM | Potency [3] > 92 µM | Potency [4] > 92 µM | Potency [5] > 92 µM | activity change, negative = cytotoxicity [7] 4.07% | Potency [17] | Potency [9] | Potency [18] | Potency [10] | Potency [11] | Potency [12] | outcome [14] | outcome [15] | outcome [19] | outcome [16]

C1CCC2OC2C1 (stereo unspecified)
inactive: Potency [1] > 92 µM | Potency [2] > 92 µM | Potency [3] > 92 µM | Potency [4] > 92 µM | Potency [5] > 92 µM | outcome [6] | activity change, negative = cytotoxicity [7] -14.9% | Potency [17] | Potency [8] | Potency [18] | Potency [10] | Potency [11] | Potency [12] | caspase-3 activation [13] 0.319% | outcome [14] | outcome [15] | outcome [19] | outcome [16]

CC(C)N(C)C
inactive: Potency [1] > 92 µM | Potency [2] > 92 µM | Potency [3] > 92 µM | Potency [4] > 92 µM | outcome [6] | activity change, negative = cytotoxicity [7] -3.04% | Potency [17] | Potency [8] | Potency [9] | Potency [18] | Potency [10] | Potency [11] | Potency [12] | caspase-3 activation [13] -0.157% | outcome [14] | outcome [15] | outcome [19] | outcome [16]

Cc1ccc(Br)cc1
inactive: Potency [1] > 92 µM | Potency [2] > 92 µM | Potency [3] > 92 µM | Potency [4] > 92 µM | Potency [5] > 92 µM | outcome [6] | activity change, negative = cytotoxicity [7] 6.22% | Potency [17] | Potency [8] | Potency [9] | Potency [18] | Potency [10] | Potency [11] | caspase-3 activation [13] 0.635% | outcome [14] | outcome [15] | outcome [19] | outcome [16]

C=C(C)C(N)=O
inactive: Potency [1] > 92 µM | Potency [2] > 92 µM | Potency [3] > 92 µM | Potency [4] > 92 µM | outcome [6] | activity change, negative = cytotoxicity [7] -7.09% | Potency [17] | Potency [8] | Potency [9] | Potency [18] | Potency [10] | Potency [11] | Potency [12] | caspase-3 activation [13] -0.182% | outcome [14] | outcome [15] | outcome [19]

CC1(N)CCC(C(C)(C)N)CC1 (stereo unspecified)
inactive: Potency [1] > 92 µM | Potency [2] > 92 µM | Potency [3] > 92 µM | Potency [4] > 92 µM | Potency [5] > 92 µM | outcome [6] | activity change, negative = cytotoxicity [7] -2.82% | Potency [17] | Potency [8] | Potency [9] | Potency [10] | Potency [11] | Potency [12] | caspase-3 activation [13] 1.23% | outcome [14] | outcome [15] | outcome [19] | outcome [16]

C1CCOC1
inactive: Potency [1] > 92 µM | Potency [2] > 92 µM | Potency [3] > 92 µM | Potency [4] > 92 µM | Potency [5] > 92 µM | outcome [6] | activity change, negative = cytotoxicity [7] 3.61% | Potency [17] | Potency [8] | Potency [9] | Potency [18] | Potency [10] | Potency [11] | Potency [12] | caspase-3 activation [13] -0.19% | outcome [14] | outcome [15] | outcome [19] | outcome [16]
